Bioassay records: PubChem BioAssay, National Center for Advancing Translational Sciences (NCATS)
DRD3 agonist: agonists of human D3 dopamine receptor; D3R DiscoveRx beta-arrestin cells, luminescence, 90 min; max activation, %; hit rate 0.58% among 410,000; in the data active = max activation above about 30%; note: 0% is about no effect
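Agonist-mode cell screen: cells plated at 1500/well and incubated overnight at 37 °C, then exposed to library compounds for 90 min at 37 °C. Detection reagent was added for 30–60 min at room temperature, and luminescence was read.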
D1 agonist: activates the human D1 dopamine receptor; HEK293 T-REx D1 cells, calcium flux, agonist mode; activation, % at 2 µM; hit rate 1% among 360,000; AID 504660; in the data active = activation above about 30%; note: 0% is about no effect
Target sequence (P21728 whole entry, looked up): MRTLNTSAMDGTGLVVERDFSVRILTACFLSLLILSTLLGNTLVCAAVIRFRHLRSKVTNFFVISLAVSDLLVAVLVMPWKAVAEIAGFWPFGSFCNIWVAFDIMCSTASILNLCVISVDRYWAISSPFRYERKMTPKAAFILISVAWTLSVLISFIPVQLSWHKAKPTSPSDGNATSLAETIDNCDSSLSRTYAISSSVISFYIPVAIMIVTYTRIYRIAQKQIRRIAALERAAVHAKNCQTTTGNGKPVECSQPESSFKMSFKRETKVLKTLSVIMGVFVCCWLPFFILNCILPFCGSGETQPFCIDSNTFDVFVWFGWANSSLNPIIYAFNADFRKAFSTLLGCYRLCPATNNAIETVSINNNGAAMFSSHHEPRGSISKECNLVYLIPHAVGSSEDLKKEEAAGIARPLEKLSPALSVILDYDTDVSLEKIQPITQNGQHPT
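Tetracycline-induced HEK293 TREx D1 cells, force-coupled to calcium signalling, were dye-loaded with a no-wash calcium kit. Compound was pin-added after a 10 s baseline. Fluorescence was read kinetically at 1 cycle/s for 180 s, with calcium rises flagged as agonism.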
D3 antag: antagonists of human D3 dopamine receptor. D3R cells, DiscoveRx beta-arrestin luminescence, antagonist mode; hits give low values. max response, negative = inhibition, %. hit rate 2.5% among 360,000. AID 652054; in the data active = max response below about -50%; inconclusive = no clear call, values can overlap the other calls; note: % is set by controls: 0 for no effect and ±100 for the full control effect
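Cells plated overnight at 1500 cells/well, then exposed to library compounds with dopamine controls for 90 minutes at 37 degrees C. DiscoveRx reagent added for 30–60 minutes at room temperature; luminescence read, quantitative HTS format.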
D1 antagonist: antagonists of human D1 dopamine receptor | hit rate 3.2% among 360,000 | activity change, negative = inhibition, % at 10 µM | HEK293 TREx D1 cells, calcium flux, dopamine EC80; hits give low values | P21728 | AID 504652; in the data active = activity change below about -30%; note: % is set by controls: 0 for no effect and ±100 for the full control effect
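Kinetic fluorescence of a calcium dye serves as the read-out. D1-expressing Hek293 Trex cells, induced overnight at 30 C, are exposed to compound for 180 s before an EC80 dopamine addition, then read 180 s further.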
D1 PAM: enhances dopamine response at the human D1 receptor. P21728. potentiation, % at 10 µM. HEK293 TREx D1 cells, calcium flux, dopamine EC20 potentiation. hit rate 0.036% among 360,000; in the data active = potentiation above about 30%; note: 0% is about no effect
The depositor's hits bear a star; ? = inconclusive; . = no result given. This is a sample that favours compounds with a hit; in the whole collection about 6.1% have one here.

SMILES	DRD3 agonist	D1 agonist	D3 antag	D1 antagonist	D1 PAM
COc1ccccc1C(NC(=O)C1CCN(CCOc2ccc(Cl)cc2Cl)CC1)c1ccccn1 (centres undefined)	-12.9	.	?	.	.
Cc1cccc(NC(=O)CSc2nc3c([nH]c4ccccc43)c(=O)n2C)c1C	9.1	1.6	.	-51.2*	0.6
CCN(C(=O)CN1CCN(c2cccc(C(F)(F)F)c2)CC1)c1c(N)n(Cc2ccccc2)c(=O)[nH]c1=O	-6.0	4.3	2.1	4.0	-1.8
CCOC(=O)c1cnn(-c2ccccc2)c1NC(=O)c1ccccc1	16.8	1.7	11.9	17.4	-3.8
Cc1cc(-n2c(SCC(=O)NCc3cccs3)nc3n[nH]c(C)c3c2=N)ccc1Cl	-7.9	3.4	3.1	-42.0*	-14.7
O=C(NC(=S)Nc1ccccn1)c1cc(-c2ccccc2)nc2ccccc12	1.6	9.6	-4.3	-3.6	0.0
CCOC(=O)Nc1ccc2nc(Sc3ccc(Cl)cc3)sc2c1	1.3	7.2	30.7	-33.8*	-6.1
CC(C)C[C@H]1CN=C(Nc2ccccc2)N1CCc1cccc(F)c1	-33.0	.	-1.1	.	.
CCCS(=O)(=O)N1CCN(C(=O)COc2ccc(-c3ccccc3)cc2)CC1	0.9	4.9	2.3	-2.3	-5.8
Cc1cccc(C)c1-n1ncc(C(=O)Nc2ccc3c(c2)OCCO3)c1C1CCN(C(=O)OC(C)(C)C)CC1	5.0	0.5	.	27.0	4.0
COc1ccc(C(=O)NC(=S)Nc2ccc(CN3CCOCC3)cc2)cc1	11.6	5.2	10.5	-0.8	-2.6
CC1=C(c2ccc(C(C)C)cc2)S(=O)(=O)N=C1N1CCN(c2ccccc2F)CC1	-13.1	1.2	.	-5.0	4.0
N=c1ncn(CC(O)CN2CCOCC2)c2nc(N3CCOCC3)[nH]c12 (centres undefined)	-17.9	5.4	7.8	-58.3*	-7.0
OC(CNCc1ccco1)COc1ccccc1 (centres undefined)	-21.7	1.9	-55.0*	-9.4	-3.9
COc1ccccc1N1CCN(C(=O)CCc2nnc3n(C)c(=O)c4sccc4n23)CC1	-8.0	0.2	.	3.5	0.5
CC(=O)N1CCC(N(CCN2CCOCC2)C(=S)Nc2ccc(C)cc2C)CC1	-2.1	3.5	8.3	-30.9*	-4.7
Cc1ccc(CNC(=O)CN(c2cccc([N+](=O)[O-])c2)S(=O)(=O)c2ccccc2)cc1	-0.8	1.3	11.5	-5.1	9.1
CC(C#N)(Nc1ccc(Cl)cc1)c1cccnc1 (centres undefined)	-18.1	4.4	-60.8*	3.4	-2.3
Cc1ccc([N+](=O)[O-])c(OCCN2CCC(Cc3ccccc3)CC2)c1	-32.6	26.8	-83.3*	-55.0*	-12.9
COc1cccc(NC(=S)N(CCCN2CCCC(C)C2)Cc2cccs2)c1 (centres undefined)	-11.0	3.4	-80.2*	-13.3	-0.7
Cn1nc(OCC(N)=O)ccc1=O	2.3	1.2	17.9	-50.9*	-2.2
Cc1ccc(-c2ccc(/C=N/n3cnnc3)o2)cc1Cl	-6.6	0.1	19.0	-8.1	-5.7
COc1ccccc1CNC(=O)c1cnc2c(-c3ccccc3)c(C)nn2c1C	1.4	0.1	.	7.5	-0.7
COc1ccccc1CNC(=O)OCc1nccnc1C(=O)Nc1ccc(Br)cn1	-4.7	1.0	12.7	-35.4*	-1.5
O=C(C1CCCCN1S(=O)(=O)c1ccccc1[N+](=O)[O-])N1CCCC1 (centres undefined)	0.0	-3.0	-53.3*	5.1	0.3
SMILES	DRD3 agonist	D1 agonist	D3 antag	D1 antagonist	D1 PAM
CC(C)(C)n1nc2c(c1NC(=O)Cc1ccccc1)CS(=O)(=O)C2	-16.6	0.1	-14.3	-19.6	-2.2
COc1cccc2c1cc1c(=O)n(CC(=O)NCc3ccc(C)o3)nc(C)n12	0.5	-0.3	.	3.6	-2.9
Cc1ccc2c(=O)cc(C(=O)Nc3ccc(S(=O)(=O)N4CCCCCC4)cc3)oc2c1	-15.4	0.4	.	8.8	0.3
Cc1ccc(C(C)C)c(OCCN(C)C)c1	-7.2	5.8	-75.3*	4.0	-5.9
CC(CCc1ccccc1)NC(=O)C1CCCN(C(=O)c2cc3sccc3n2C)C1 (centres undefined)	-0.5	1.1	-6.9	-39.3*	-9.1
COC(=O)NN=C1CCC(c2ccccc2)CC1 (centres undefined)	2.5	0.1	17.1	3.6	-0.4
CCOc1ccc(NC2=NCC(=O)N2CCc2ccccc2)cc1	11.4	101.7*	3.2	-65.2*	8.7
CC(=O)NC(=S)Nc1ccc(S(=O)(=O)N(C)Cc2ccccc2)cc1	-1.0	18.8	13.0	-31.3*	-8.2
CNS(=O)(=O)c1cccc(C(=O)OCC(=O)c2c(N)n(C)c(=O)n(C)c2=O)c1	-1.5	3.8	-9.9	-32.4*	0.2
CCOC(=O)c1c(C)oc2ncnc(Nc3ccc(OC)c(OC)c3)c12	10.0	0.9	.	7.5	-2.0
Cc1c(C(=O)NCc2ccc(F)cc2)sc(=O)n1Cc1ccc(Cl)c(Cl)c1	-9.3	.	-74.4*	.	.
COc1ccc(CN2CCN(CCCc3ccccc3)C(CCO)C2)c(O)c1 (centres undefined)	-12.5	3.5	1.2	2.5	-4.3
CSc1ccc(CCNc2ncnc3onc(C)c23)cc1	5.7	35.4*	.	-50.5*	-8.7
Cc1[nH]c2ccccc2c1C(=O)C(=O)N1CCN(c2ccccc2Cl)CC1	10.0	5.4	7.5	-14.9	-1.1
COC(=O)c1c(NC(=O)c2ccc(OC(C)C)cc2)sc2c1CC(C)(C)NC2(C)C	-4.9	3.4	-20.1	0.1	1.4
O=[N+]([O-])c1ccc(CS(=O)c2ccccc2)cc1 (centres undefined)	-1.3	.	4.7	.	.
CCOC(=O)c1ccc(NC(=O)c2cnc3c(-c4ccc(F)cc4)c(C)nn3c2C)cc1	-4.5	4.0	.	-39.7*	-5.0
COC(=O)C1=C(C)Nc2ncnn2C1c1ccc(OCc2ccccc2)cc1 (centres undefined)	3.4	4.1	6.4	-37.7*	-5.0
Cc1ccccc1Nc1nc(N)nc(COC(=O)c2ccc(O)cc2)n1	2.8	17.0	-13.3	-42.7*	-9.9
COc1cc([N+](=O)[O-])cc(/C=N/NC(=O)Cn2nccc2C)c1O	-11.7	1.0	-53.3*	-1.0	-6.3
COc1cccc(CNC(=O)C2CCCN(c3cnccn3)C2)c1 (centres undefined)	-4.3	1.9	3.1	-1.6	-0.1
CC1(C(=O)NCCc2ccccc2)Cc2c(-c3ccccc3)ccnc2O1 (centres undefined)	-21.6	.	0.0	.	.
CCOC(=O)c1c(S(=O)(=O)N2CCCC(C(=O)N3CCN(c4cc(C)ccc4C)CC3)C2)c(C)n(C)c1C (centres undefined)	-3.0	2.1	.	10.4	-0.1
Cc1ccc(C(=O)CC(=O)c2cccc(F)c2)c(O)c1	-2.7	3.7	-62.0*	5.4	-2.7
CCn1c(=N)c(C(=O)NCC2CCCO2)cc2c(=O)n3cc(C)ccc3nc21 (centres undefined)	-6.4	2.7	.	14.5	-2.5
COCCn1c(-c2ccc(Br)cc2)nc2oc3cc(OC)ccc3c(=O)c2c1=O	4.5	-0.3	7.3	-44.6*	0.2
COC(=O)c1ccccc1NC(=O)Nc1cc(C)ccn1	-1.3	1.2	3.7	-12.4	-0.6
Cc1ccc(CNC(=O)CCCCn2c(=O)c3ccccc3n(Cc3ccc(C)cc3)c2=O)cc1	-0.2	2.4	.	-0.1	-1.1
